GLP1R ag = agonists of human GLP-1 receptor; HEK293 GLP-1R CRE-luciferase, luminescence, 4-6 h; cells express a hypersensitive GLP-1R form; Potency, µM (series often up to 45.6 µM), for inactives: at the top dose activation, hits mostly activators; actives 0.007% (n = 380,000); P43220; further: potency means the concentration at half of the fitted maximal effect; % of control where 0% means no effect
IDH1 R132H inh = human IDH1 R132H inhibition; O75874; IDH1-R132H enzyme, NADPH consumption, diaphorase/resazurin fluorescence; Potency, µM (highest dose often 76.6 µM), for the others: at the highest dose activity change, negative = inhibition, most hits filed as inhibitors; actives 0.093% (n = 390,000); AID 602179; further: potency means the concentration at half of the fitted maximal effect; on the % scale 0 is the no-effect control and ±100 the full control effect; nearly all actives have a fitted effect of over 65% in size
Target sequence (O75874 whole entry R132H, stated change not applied): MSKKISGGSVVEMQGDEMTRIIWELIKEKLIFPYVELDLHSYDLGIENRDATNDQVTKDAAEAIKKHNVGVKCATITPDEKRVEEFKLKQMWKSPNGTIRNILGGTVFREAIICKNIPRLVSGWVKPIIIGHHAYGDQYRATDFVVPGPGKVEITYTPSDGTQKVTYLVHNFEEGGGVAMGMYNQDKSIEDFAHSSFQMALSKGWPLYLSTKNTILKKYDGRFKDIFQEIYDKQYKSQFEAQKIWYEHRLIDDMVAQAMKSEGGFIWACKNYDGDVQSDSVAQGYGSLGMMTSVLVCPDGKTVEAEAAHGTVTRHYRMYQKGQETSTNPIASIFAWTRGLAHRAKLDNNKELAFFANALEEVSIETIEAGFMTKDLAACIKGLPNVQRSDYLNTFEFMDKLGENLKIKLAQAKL
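IDH1-R132H (0.5 ug/mL) preincubated 30 min with compound, then NADPH (0.016 mM) and alpha-KG (2 mM) added; 80 min at RT, pH 7.5. Remaining NADPH coupled via diaphorase/resazurin to fluorescence (540/590 nm); concentration-response curves normalized to no-enzyme control.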
GLP-1R inv ag = inverse agonists of human GLP-1 receptor; P43220; HEK293 GLP-1R CRE-luciferase, luminescence, 24 h; GLP-1R form is constitutively active; Potency, µM (doses to about 38.3 µM), inactives show at the top dose activity change, negative = inhibition, hits mostly inhibitors; actives 1.6% (n = 410,000); AID 624417; further: potency means the concentration at half of the fitted maximal effect; on the % scale 0 is the no-effect control and ±100 the full control effect; nearly all actives have a fitted effect of over 55% in size
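Seeding at 200 cells/uL, 12 h culture, 24 hr compound treatment, then luciferase reagent and a luminescence read; cells are HEK293 stably expressing a constitutively active GLP-1R plus cAMP-responsive luciferase.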
HEK293 tox = cytotoxic in the GLP-1 receptor inverse agonist counter-screen; Potency, µM (highest dose often 38.3 µM), without a hit: at the highest dose activity change, negative = inhibition, usual class: inhibitors; AID 624418; HEK293 cAMP-luciferase reporter cells, luminescence, 24 h; actives 0.13% (n = 410,000);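 further: loss of luciferase light is scored as toxicity; potency means the concentration at half of the fitted maximal effect; on the % scale 0 is the no-effect control and ±100 the full control effect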
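To flag toxic compounds, the library was rerun on cells for 24 hr at 37 deg C and 5% CO2. Viability-linked luminescence was captured 12 min after adding luciferase detection reagent.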
PTHR1 ag = agonists of human PTHR1 parathyroid hormone receptor; HEK293 GP2 PTHR1 cells, GloSensor cAMP luminescence, 1 h; Q03431; actives 0.075% (n = 410,000); Potency, µM (doses to about 115 µM), without a hit: at the highest dose activation, actives largely listed as activators; further: potency means the concentration at half of the fitted maximal effect; nearly all actives have a fitted effect of over 55% in size
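HEK-293-derived GP2 cells expressing PTHR1 and a GloSensor cAMP reporter, 3,000/well, plated overnight, given luciferin plus IBMX (each 0.5 mM as added) for 1 h at 37 °C, then compound for 1 h at 37 °C. Luminescence was read after 15 min at room temperature.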
LDHA block = inhibitors of human lactate dehydrogenase A. P00338. purified LDHA, NADH/diaphorase-resazurin fluorescence; hits give low values. activity change, % (values are at about 110 or 230 µM). actives 0.15% (n = 480,000); in the data active means activity change below about -30%; inconclusive means mostly about -25% to -30%;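 further: plate controls were DMSO wells for no effect and wells without enzyme for full effect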
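Resorufin fluorescence (ex540/em590), read at 0 and 20 min after diaphorase/resazurin addition, reports the NADH left after a 5 min room-temperature reaction of 2 nM human LDH5 with 0.06 mM NADH and 0.2 mM pyruvate.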
The depositor's hits bear a star; [ ] = remark or other dose. Shown are actives, neighbours in structure and some others; about 1.7% of the full set was active somewhere. Unless noted, the call rests on the fitted dose curve; in most records, active means well fitted curve in the direction sought with a large enough effect; inconclusive means small, poorly fitted or top-dose-only effect, or another doubt; inactive means no such curve, though single readings can be large; an effect the other way counts as inactive or inconclusive.

How did COc1ccc(NC(=O)CN2C(=O)C(c3ccccc3)=NC23CCC(C)CC3)cc1Cl (stereo unspecified) do in these assays?
GLP-1R inv ag: inconclusive; HEK293 tox: -5%; PTHR1 ag: -11%; LDHA block: -2

Results for Cc1ccc(-c2nc(CCNC(=O)Nc3cc(F)c(N(C)C)c(F)c3)co2)cc1 ?
LDHA block: -4

How did O=C(CSc1cc(Cl)ccc1Cl)NC1CCCc2ccccc21 (stereo unspecified) do in these assays?
GLP1R ag: 6%; IDH1 R132H inh: -13%; GLP-1R inv ag: inconclusive; HEK293 tox: 16%; PTHR1 ag: -8%; LDHA block: -14

What do the screens show for `CC(CCc1ccccc1)N1CCN(Cc2ccccc2)CC1` (stereo unspecified)?
GLP1R ag: -2%; IDH1 R132H inh: 3%; GLP-1R inv ag: -13%; HEK293 tox: -5%; PTHR1 ag: inactive; LDHA block: -31*

Results for Cc1cc(N2CCCCC2C)nc(-c2ccccc2O)n1 (stereo unspecified) ?
GLP1R ag: 22%; IDH1 R132H inh: 9%; GLP-1R inv ag: 11µM*; HEK293 tox: -1%; PTHR1 ag: inactive; LDHA block: 2

What do the screens show for `CC(O)C(=O)Nc1ccc(C(N)=O)cc1` (stereo unspecified)?
LDHA block: 2

What do the screens show for `N#Cc1ccc(OCCn2nc(C(=O)O)c3ccccc3c2=O)cc1`?
LDHA block: 6

How did Cc1cccc2c(=O)c(-c3cccc4ccccc34)c(N)oc12 do in these assays?
LDHA block: 0

What do the screens show for `COC(=O)c1cccc(COC(=O)CCC(=O)c2ccc3c(c2)OCCO3)c1`?
LDHA block: 14

Results for Cc1ccc(C(=O)NC(O)C(=O)c2ccc(Cl)cc2)cc1 (stereo unspecified) ?
LDHA block: 10

What do the screens show for `CC1=CC(=O)C2C3C=CC(C3)C2/C1=N/OC(=O)c1ccc(C)cc1` (stereo unspecified)?
LDHA block: 2

What do the screens show for `CC(C)=CCNc1ncnc2c1c(C#N)cn2C1OC(CO)C(O)C1O` (stereo unspecified)?
GLP1R ag: 2%; IDH1 R132H inh: 2%; GLP-1R inv ag: 6%; HEK293 tox: -22%; PTHR1 ag: inactive; LDHA block: -52*

Results for O=C(OCc1ccccc1)N(CCCCN(CCCNCc1ccccc1)C(=O)OCc1ccccc1)CCCNCc1ccccc1 ?
GLP1R ag: -5%; IDH1 R132H inh: 8%; GLP-1R inv ag: 2.8µM*; HEK293 tox: inconclusive; PTHR1 ag: -35%; LDHA block: 5

How did O=[N+]([O-])/C=C\c1ccc(N2CCOCC2)cc1 do in these assays?
GLP1R ag: -7%; IDH1 R132H inh: -11%; GLP-1R inv ag: 11µM*; HEK293 tox: inconclusive; PTHR1 ag: -44%; LDHA block: -4

How did COc1cccc(NC(CNS(=O)(=O)c2ccc(C)cc2)c2ccccc2)c1 (stereo unspecified) do in these assays?
GLP-1R inv ag: 10µM*; HEK293 tox: -7%; PTHR1 ag: -24%; LDHA block: 5

Results for Nc1nc(Sc2ccc(C(F)(F)F)cc2[N+](=O)[O-])n[nH]1 ?
GLP1R ag: 18%; IDH1 R132H inh: 10%; GLP-1R inv ag: 8%; HEK293 tox: 19%; PTHR1 ag: inconclusive; LDHA block: 5

How did CCN1C(=O)[C@@H]2[C@@H](c3ccc(-c4ccc(F)cc4)cc3)N3CCC[C@@]3(C(=O)OC)[C@@H]2C1=O do in these assays?
GLP1R ag: -2%; IDH1 R132H inh: 3%; GLP-1R inv ag: -21%; HEK293 tox: 2%; PTHR1 ag: inactive; LDHA block: -3

Results for Cc1oc(-c2ccc(C(=O)Nc3cccc(C(F)(F)F)c3)cc2)nc1CSc1ccccc1 ?
IDH1 R132H inh: 19%; GLP-1R inv ag: 2.2µM*; HEK293 tox: -22%; PTHR1 ag: -90%; LDHA block: -8

Results for CC(C)CCn1c(NCCO)nc2c1c(=O)n(C)c(=O)n2C ?
LDHA block: 7

Results for c1ccc2nc(N3CCOCC3)c(N3CCCC3)nc2c1 ?
GLP1R ag: 14%; IDH1 R132H inh: 7%; GLP-1R inv ag: inconclusive; HEK293 tox: 2%; PTHR1 ag: -17%; LDHA block: 3

Results for CCCCNc1c(-c2ccc(SC3CCCCC3)c(OC)c2)nc2ccc(C)cn12 ?
GLP1R ag: -3%; IDH1 R132H inh: 0%; GLP-1R inv ag: 8.9µM*; HEK293 tox: 0%; PTHR1 ag: -51%; LDHA block: 5

How did CC(C)(C)NC(=O)C(c1ccc(C(F)(F)F)cc1)n1c(=O)c(-c2cc3ccccc3[nH]2)nc2ccccc21 (stereo unspecified) do in these assays?
GLP-1R inv ag: 2.8µM*; HEK293 tox: inactive; PTHR1 ag: -27%; LDHA block: -2

What do the screens show for `O=C(NCC1CCCO1)C(c1cccs1)N(Cc1ccccc1)C(=O)c1ccc(-c2ccccc2)[nH]1` (stereo unspecified)?
GLP1R ag: 0%; IDH1 R132H inh: 0%; GLP-1R inv ag: inconclusive; HEK293 tox: -25%; PTHR1 ag: -8%; LDHA block: 5

Results for CN1CCN(c2ccc(Nc3c4ccccc4nc4ccccc34)cc2)CC1 ?
LDHA block: 8

How did Cn1c(-c2c(N)n(C3CCCC3)c3nc4ccccc4nc23)nc2ccccc21 do in these assays?
GLP1R ag: 0%; IDH1 R132H inh: 4%; GLP-1R inv ag: 4µM*; HEK293 tox: 334%; PTHR1 ag: -2%[57.5 µM]; LDHA block: -1

How did COc1ccccc1OCCn1cc(C(=O)c2ccco2)c2ccccc21 do in these assays?
GLP1R ag: -6%; IDH1 R132H inh: -2%; GLP-1R inv ag: 13µM*; HEK293 tox: -14%; PTHR1 ag: -4%[57.5 µM]; LDHA block: -4

Results for CCCCCOC(=O)c1ccc(NC(=O)c2cccc(NC(=O)c3ccccc3C(=O)O)c2)cc1 ?
GLP1R ag: -1%; IDH1 R132H inh: 0%; GLP-1R inv ag: 7.1µM*; HEK293 tox: 4%; PTHR1 ag: -9%; LDHA block: -2

What do the screens show for `CCc1ccc(-c2cc(C)no2)cc1S(=O)(=O)Nc1cc(F)ccc1F`?
LDHA block: 1
